Pf growth 48h: P. falciparum growth inhibition at 48 hours (one generation). AID 504832. P. falciparum luciferase growth in erythrocytes, 48 h. Potency, µM (series often up to 28.7 µM), most hits filed as inhibitors. 310,000 compounds, 5.9% hits
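Compounds are pin-transferred into medium, infected erythrocytes (2% hematocrit, 0.1% parasitemia final) are added, and plates sit one parasite generation at 37 C in 5% CO2. Detection reagent is then added and luminescence measured.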
AmpC detergent: blocks E. coli AmpC beta-lactamase in detergent assay; AmpC hydrolysis of nitrocefin, absorbance 480 nm, 0.01% Triton; Potency, µM (top dose mostly 114 µM), usual class: inhibitors; 370,000 compounds, 0.041% hits; AID 485294; note: nearly all actives have a fitted effect of over 25% in size
Target sequence (P00811 whole entry, looked up): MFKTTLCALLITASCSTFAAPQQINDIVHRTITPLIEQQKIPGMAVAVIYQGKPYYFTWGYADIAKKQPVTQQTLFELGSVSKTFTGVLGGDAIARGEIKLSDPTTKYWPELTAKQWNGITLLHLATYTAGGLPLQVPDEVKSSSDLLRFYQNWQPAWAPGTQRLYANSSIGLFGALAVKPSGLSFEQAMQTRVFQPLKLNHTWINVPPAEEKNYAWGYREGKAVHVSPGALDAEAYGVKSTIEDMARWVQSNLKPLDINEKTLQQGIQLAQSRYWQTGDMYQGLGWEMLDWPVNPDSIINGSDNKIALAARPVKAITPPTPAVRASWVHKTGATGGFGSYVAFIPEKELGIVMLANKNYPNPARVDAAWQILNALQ
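20 mM phosphate pH 7.0 + 0.01% (detergent screen) or 0.0001% Triton X-100; 5.3 nM AmpC reagent; cpd preinc 15 min RT; nitrocefin (800 uM stock) to start; A480 q20 s × 4 min; Activity was normalised to no-enzyme and no-compound control wells.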
Sm TGR inh: inhibitors of Schistosoma mansoni thioredoxin glutathione reductase | Q962Y6 | purified TGR, DTNB reduction, TNB absorbance 405 nm | Potency, µM (series often up to 114 µM), most hits filed as inhibitors | 360,000 compounds, 3% hits | AID 485364; note: nearly all actives have a fitted effect of over 60% in size
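Kinetic colorimetric format: TGR-catalysed, NADPH-driven DTNB reduction monitored via TNB absorbance. Enzyme dispensed at 20 nM; compound exposure 15 min at room temperature before reaction start.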
Pf growth 96h: P. falciparum growth inhibition at 96 hours; 320,000 compounds, 6.9% hits; AID 504834; Potency, µM (series often up to 28.7 µM), usual class: inhibitors; P. falciparum luciferase reporter growth, 96 h
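Two-generation exposure (96 h) targets delayed-death phenotype. Reporter parasites carrying integrated firefly luciferase, in red cells at 2% hematocrit and 0.05% parasitemia final, kept at 37 C, 5% CO2; luminescence loss indicates inhibition.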
SARS PLpro yeast: inhibitors of SARS-CoV papain-like protease in yeast; S. cerevisiae expressing SARS-CoV PLpro, growth rescue; Potency, µM (top dose mostly 32.9 µM), usual class: activators; 330,000 compounds, 0.19% hits; calls by dose curve; note: nearly all actives have a fitted effect of over 55% in size
AmpC no deterg: blocks E. coli AmpC beta-lactamase in detergent-free assay | P00811 | 330,000 compounds, 0.52% hits | Potency, µM (titrated, usually from 57.1 µM), most hits filed as inhibitors | AID 485341 | AmpC nitrocefin hydrolysis, absorbance 480 nm, 0.0001% Triton; note: nearly all actives have a fitted effect of over 20% in size
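AmpC (5.3 nM in the dispensed reagent) in 20 mM phosphate pH 7.0 with 0.01% (detergent screen) or 0.0001% Triton X-100 was preincubated with compounds for 15 min at room temperature. Nitrocefin was then added from an 800 uM solution, and hydrolysis was followed at 480 nm.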
A number is an active result; 0 = inactive; ? = inconclusive; - = not tested or not shown; [ ] = remark or other dose. Rows were chosen to be rich in hits. Some 12% of all compounds tested hit in one or more screens of this group. Unless noted, calls come from the whole dose curve; as a rule, active = well fitted curve in the direction sought with a large enough effect; inconclusive = small, poorly fitted or top-dose-only effect, or another doubt; inactive = no such curve, though single readings can be large; an effect the other way counts as inactive or inconclusive.

SMILES | Pf growth 48h | AmpC detergent | Sm TGR inh | Pf growth 96h | SARS PLpro yeast | AmpC no deterg
CS/C(=C\[N+](=O)[O-])Nc1ccccc1 | 0 | 0 | 0.25µM | 0 | - | -
Cc1cccc(NC(c2nnc(-c3ccccc3)o2)c2ccc(F)cc2Cl)c1C (centres undefined) | - | 0 | 0 | - | - | -
O=C(NCCOc1ccc(Cl)cc1)C1CCCCC1 | 12µM | 0 | 0 | 0 | 0 | 0
COc1cc2c(cc1OC)C(C)N(C(=O)c1ccc(C)o1)CC2 (centres undefined) | 0 | ? | 0 | 0 | 0 | 0
CCN(Cc1ccccc1)C(=O)c1c(C)oc2ncn(C)c(=O)c12 | - | 0 | 0 | - | - | -
CC(C)(C)OC(=O)N1CCN(C(=O)c2[nH]cnc2C(=O)N[C@@H](Cc2ccccc2)C(=O)OCc2ccccc2)CC1 | ? | ? | 0 | ? | 0 | 0
COCCOc1ccc(C(F)(F)F)cc1NC(=O)Cc1ccc(S(=O)(=O)N2CCOCC2)s1 | 12µM | 0 | 0 | 8.3µM | 0 | 0
Cc1nc([N+](=O)[O-])c(Br)n1CC(=O)c1ccc2ccccc2c1 | - | 0 | 14.1µM | ? | 0 | 0
O=C(OCC1COc2ccccc2O1)c1c(F)cccc1F (centres undefined) | 4.15µM | ? | 0 | ? | 0 | 0
Cc1ccc(OCCC(=O)Nc2ccc(S(=O)(=O)N3CCCC3)cc2)cc1 | ? | 0 | 0 | ? | 0 | 0
CCC(C)(C)n1nnnc1C(c1ccc2ncccc2c1)N1CCCC(C)C1 (centres undefined) | ? | ? | 0 | 10.4µM | 0 | 0
COCCN1CC(=O)N2C(c3cccc(OC)c3)c3[nH]c4ccccc4c3C[C@H]2C1=O (some centres undefined) | 12µM | 0 | 0 | ? | 0 | 0
COCCCNC(=O)c1ccc(CSCc2ccc(C)cc2)o1 | ? | 0 | 40µM | 0 | 0 | 0
Fc1ccccc1-c1nc(NCc2ccco2)c2ccccc2n1 | ? | 0 | 0 | 0 | 0 | 0
O=C(NC(=S)Nc1ccc(-c2ccc(CO)o2)cc1)c1cccs1 | 0 | 0 | 8.91µM | 0 | 0 | 10µM
O=C(NC(N1CCCC1)C(Cl)(Cl)Cl)c1ccccc1 (centres undefined) | 0 | 0 | 3.5µM | 0 | 0 | 0
CCC1C(=O)NCCN1C(=O)c1ccc2nc(Cc3cccc(Cl)c3)oc2c1 (centres undefined) | 0 | ? | 0 | ? | 0 | 0
O=C(OC1CCCCC1)c1ccc(NC(=O)C2CCCCC2)cc1 | - | ? | 0 | 12µM | 0 | 0
Cc1cccc2c1-c1sc(C(=O)N3CCN(c4ccc(F)cc4)CC3)cc1CO2 | - | 0 | 0 | - | - | -
O=C(O)c1cc2c(cn1)[nH]c1ccccc12 | 0 | 0 | 0 | 0 | 0 | 0
Oc1cc(-c2ccncc2)cc2cccnc12 | ? | 0 | 0 | 5.2µM | 0 | 0
COc1cc2ccccc2cc1C(=O)N1CCc2ccccc21 | 9.28µM | 0 | 0 | ? | 0 | 0
CN(C)/N=C/c1ccc(Sc2ccc([N+](=O)[O-])cc2[N+](=O)[O-])o1 | 0 | 0 | 28.2µM | 0 | 0 | 0
C=CCNC(=O)C1CC(=O)N(c2ccc(OCc3ccc(F)cc3)cc2)C1 (centres undefined) | 0 | 0 | 0 | 11.7µM | 0 | 0
CCOCCCNC(=O)NC(C)c1c(-n2cccc2)sc2c1CCN(CC)C2 (centres undefined) | - | 0 | ? | - | - | -
SMILES | Pf growth 48h | AmpC detergent | Sm TGR inh | Pf growth 96h | SARS PLpro yeast | AmpC no deterg
CC1(C)CC(=O)C(C=Nc2cccnc2/N=C/C2=C(O)CC(C)(C)CC2=O)=C(O)C1 | 0 | 0 | 22µM | 0 | 0 | 0
CCOc1ccc(S(=O)(=O)NCC(c2ccc(N(C)C)cc2)N2CCCC2)cc1 (centres undefined) | - | 0 | 0 | - | - | -
Cc1ccc(C2(C)NC(=O)N(CC(=O)NC(=O)NCCC(C)C)C2=O)cc1 (centres undefined) | ? | 0 | 0 | 0 | 0 | 0
Nc1nonc1-c1nc2ccccc2n1Cc1c(Cl)cccc1Cl | - | 0 | 0 | - | - | -
CCOC(=O)c1c(NC(=O)Nc2ccc(F)cc2)sc2c1CCN(C)C2 | 8.3µM | 0 | 0 | ? | 0 | 0
CCO[C@H]1OC(C(=O)N2CCN(Cc3ccc4c(c3)OCO4)CC2)=C[C@@H](C2CC2)[C@@H]1CCCO | ? | 0 | 0 | 7.4µM | 0 | 0
Cc1cc2cc3c(cc2nc1SCC(=O)OC(C)C)OCCO3 | - | 0 | 0 | 0 | 0 | 0
CN1/C(=C\C(=O)CSc2cccc[n+]2[O-])C(C)(C)c2ccccc21 | 0 | 0 | 0 | 3.29µM | ? | 0
Cc1cc(C(F)(F)F)c2c(N)c(C(=O)Nc3c(Cl)cccc3Cl)sc2n1 | - | 0 | 0 | - | - | -
COc1ccc(NC(=O)CNC(=O)c2nn(-c3ccc(OC)c(Cl)c3)c(=O)c3ccccc23)c(OC)c1 | 9.3µM | 0 | 0 | 0 | 0 | 0
O=C(CCCCCN1C(=O)c2ccccc2C1=O)Nc1ccccc1 | - | ? | 0 | 0 | 0 | 0
COc1cccc(C(C(=O)NC2CCCCC2)N(C(=O)c2cccs2)c2ccc3c(c2)OCO3)c1 (centres undefined) | 10.4µM | 0 | 0 | 0 | 0 | 0
CC[C@@]1(O)C(=O)OCc2c1cc1n(c2=O)Cc2cc3c(NC(=O)CN)cccc3nc2-1 | ? | 0 | ? | 7.4µM | 0 | 0
C/C(=C\c1cc2ccccc2o1)C1Nc2cccc3cccc(c23)N1 | 0 | 0 | 12.6µM | ? | 0 | 0
CC(=O)N1CCN(C(=O)COC(=O)c2oc3ccccc3c2C)CC1 | 0 | 0 | 0 | 0 | 0 | 0
O=C(CCl)N1CCN(S(=O)(=O)c2ccc3c(c2)OCCCO3)CC1 | ? | 0 | 15.8µM | ? | 0 | 0
CCCC(=O)N1CCN(c2nc(CC(C)C)c3c(c2C#N)CCC3)CC1 | 2.62µM | 0 | 0 | 0 | 0 | 0
CC(=O)c1cccc(N(CC(=O)NC2CCCCC2)C(=O)CNC(=O)c2cccs2)c1 | 0 | 0 | 0 | 0 | 0 | 0
CCOC(=O)c1ccc(NC(=O)CCn2c(=O)c3cccn3c3ccccc32)cc1 | - | 0 | 0 | - | - | -
COc1ccc(N=CC2=C(O)CC(C)(C)CC2=O)cc1 | - | 0 | 0[11.4 µM] | 0 | 13µM | 0
COc1cccc(CNC(=O)CCc2c(C)nn(-c3ccc(N4CCCC4)nn3)c2C)c1 | - | 0 | 0 | - | - | -
COc1ccc(CN(C)C(=O)Cc2ccc(OC)c(S(=O)(=O)N3CCOCC3)c2)cc1OC | 0 | 0 | 0 | ? | 0 | 0
C#CCOCCOCCOCCNc1nc(N2CCOCC2)nc(N2CCN(C(=O)[C@H](Cc3ccc(O)cc3)n3cc([C@@H](N)C(C)CC)nn3)CC2)n1 (some centres undefined) | ? | 0 | 0 | 9.3µM | 0 | 0
Oc1c(Br)cc(Br)cc1CN1CCN(Cc2ccccc2)CC1 | 1.9µM | 0 | 0 | - | 0 | 0
COc1ccc(C(=O)CSc2nnc(-c3ccco3)n2C)cc1 | 0 | ? | ? | - | 0 | 0
CCN1CCC(CNCc2cn(-c3ccc(OC)cc3)nc2-c2ccccc2Cl)C1 (centres undefined) | 2.1µM | 0 | 0 | ? | 0 | 0
CCOC(=O)N1CCN(C(=O)C(NC(=O)c2ccc(C(C)(C)C)cc2)C(C)C)CC1 (centres undefined) | 9.28µM | 0 | 0 | ? | 0 | 0
